Compound activity: PubChem, several laboratories
This is a sample that favours compounds with a hit; in the whole collection about 2.9% have one here.
Shn3 3UTR inh: reduction of Shn3 3'UTR firefly luciferase signal, primary screen, Schnurri-3 inhibitor project, cell-based, Clone20 osteoblasts, set 2; inhibition, % at 12.5 µM; Clone20 osteoblast Shn3 3'UTR firefly luciferase, 24 h; 360,000 tested, 0.52% active;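 active means mean inhibition of at least 75% with every replicate also reaching 75%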
CF NFkB block: inhibitors of PAF-induced NF-kB signaling, primary screen, cell-based, GFP fluorescence, uHTS. KKLEB NF-kB-GFP reporter, GFP fluorescence overnight. inhibition, % at 5 µM. 360,000 tested, 0.86% active. AID 588850, 2011;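 active means at least 50% inhibition at 5 µM, scaled per plate between neutral and stimulator controls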;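 further: PAF is a Pseudomonas aeruginosa culture filtrate used as stimulus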
Peg3 prom inh: Peg3 promoter-driven luciferase inhibitors, primary screen, cell-based, HeLa, luciferase luminescence; HeLa PEG-Prom luciferase reporter, overnight; inhibition, % at 20 µM; 360,000 tested, 1.7% active; AID 588405, 2011;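 active means inhibition of at least 50% at 20 µM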
HIF-2a inh: HIF-2a reporter inhibitors, primary screen, luminescence, 786-0 RCC cells; 786-0 RCC cells HIF-2a reporter, luciferase luminescence, overnight; inhibition, % at 18.8 µM; 360,000 tested, 0.72% active;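 active means inhibition of the luminescence signal of 40% or more relative to plate controls, in a single-dose primary screen at 18.75 µM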
KKLEB tox: cytotoxicity in KKLEB CF airway cells, primary screen, cytotoxicity control for CF NF-kB inhibitor project, cell-based, uHTS, fluorescence assay plates. KKLEB CF airway cells viability, ATPlite luminescence, overnight; hits give low values; cells stimulated with P. aeruginosa culture filtrate. activity change (cytotoxicity), % at 5 µM. 360,000 tested, 0.36% active;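 active means corrected activity change at or below -50% at 5 µM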
LMP1 NFkB inh: EBV LMP1-driven NF-kappaB luciferase reporter inhibitors, primary screen, cell-based, luminescence, single point; LMP1-induced NF-kappaB luciferase reporter cells; 350,000 tested, 0.69% active; inhibition, % at 12.5 µM; in the data active means inhibition above about 41%
A number is an active result; 0 = inactive; - = no result shown.

SMILES	Shn3 3UTR inh	CF NFkB block	Peg3 prom inh	HIF-2a inh	KKLEB tox	LMP1 NFkB inh
CCCCCCCCOC(=O)c1c(CSC(=N)N)n(C)c2cc(Br)c(OC(C)=O)cc12	0	0	97.6	0	0	-
CCOC(=O)C1=C(C)N(CCCC(=O)O)C(=O)NC1c1ccc2ccccc2c1 (centres undefined)	86	0	0	0	0	0
Cc1ccc(-c2noc(CCC(=O)NCC3CCCO3)n2)cc1 (centres undefined)	0	0	0	0	0	0
C[C@@H]1C[C@H]2[C@@H]3C[C@H](F)C4=CC(=O)C=C[C@]4(C)[C@@]3(F)[C@@H](O)C[C@]2(C)[C@@]1(O)C(=O)COC(=O)C(C)(C)C	0	76	0	0	0	0
COc1ccc(C(CNC(=O)Nc2ccccc2)N2CCN(C)CC2)cc1 (centres undefined)	0	0	0	0	0	52
CC(=O)[C@@]1(O)CC[C@H]2[C@@H]3C[C@H](C)C4=CC(=O)C=C[C@]4(C)[C@@]3(F)[C@@H](O)C[C@@]21C	0	72	0	0	0	0
O=C(CCl)Nc1ccc(N2CCCCCC2)cc1	0	0	84	0	0	0
Cc1nc(C(F)(F)F)nc(Nc2ccc(N=Nc3ccccc3)cc2)c1C#N	0	0	0	0	0	0
CC(C)Cn1c(N)c(C(=O)COC(=O)c2cnc(Cl)c(Cl)c2)c(=O)n(C)c1=O	0	0	74	0	0	0
CCC(=O)OC1c2ccccc2C(=O)N1Cc1ccccc1 (centres undefined)	0	0	0	0	0	87.1
O=C(c1c[nH]c2ccccc12)C(O)C(c1ccccc1)N1CCOCC1 (centres undefined)	0	0	0	0	0	0
CCN1C(N(C)CCc2c[nH]c3ccccc23)=N[C@@H](c2cccc(C(F)(F)F)c2)C(C(=O)OC)=C1C	0	0	111	0	0	0
COc1ccc(C(=O)Nc2ccc(S(=O)(=O)Nc3nccc(C)n3)cc2)cc1[N+](=O)[O-]	0	0	0	0	0	0
C/C(=N\NC(=O)COc1ccccc1-c1ccccc1)c1ccc(O)cc1O	92.1	0	0	0	0	0
CCCC(CCC)C(=O)Nc1ccc2c(c1)N(C(=O)CCN1CCN(C)CC1)c1ccccc1CC2	0	0	0	0	0	0
COc1ccc(NC(=O)CN(C)CC(=O)Nc2cccc(F)c2)cc1S(=O)(=O)N1CCCCC1	0	0	0	0	0	0
CC(=O)c1ccc(OCc2cc(C(=O)NCCn3nc(C)cc3C)no2)cc1	0	0	0	0	0	0
O=C(C1CCN(c2ncnc3c2nc2n3CCCCC2)CC1)N1CCN(c2cccc(Cl)c2)CC1	0	0	60	0	0	0
Oc1c(C(c2cccs2)N2CCC3(CC2)OCCO3)sc2ncnn12 (centres undefined)	88	0	0	0	0	0
O=C1c2ccccc2CN1CCNC(=S)NC1CCCCC1	0	0	0	0	0	49
NCc1ccc(S(N)(=O)=O)cc1	0	0	0	0	-51	0
CCOC(=O)N1CCc2cc(OC)c(OC)c3c2c1cc1cc(OC)c(OC)cc13	0	0	51	0	0	0
C[C@@H]1CN([C@H](C)CO)S(=O)(=O)c2ccc(C#Cc3ccccc3F)cc2O[C@H]1CN(C)C(=O)c1ccc2c(c1)OCO2	0	0	56	0	0	0
CC[C@H](C)[C@@H](CN[C@H](CCCCNC)CNC)NCC1CCCC1	0	0	0	0	0	0
CSc1ccccc1C(=O)N1CCc2ccc(NC(=O)c3ccccn3)cc2C1	0	0	0	0	0	0
SMILES	Shn3 3UTR inh	CF NFkB block	Peg3 prom inh	HIF-2a inh	KKLEB tox	LMP1 NFkB inh
OC(CNCc1ccco1)Cn1c2ccc(Br)cc2c2cc(Br)ccc21 (centres undefined)	0	0	98.4	0	0	0
COc1ccc(Cl)cc1NC(=O)C1Cc2cc(S(=O)(=O)N3CCCC3)ccc2N1C(C)=O (centres undefined)	0	0	0	0	0	0
COc1ccc(C(=O)NC(=S)NNC(=O)c2ccc3ccccc3n2)cc1	90	0	0	0	0	49
CCOC(=O)Nc1ccc2c(c1)C(=NNC(N)=S)c1ccccc1-2	0	0	71	0	0	0
CCOC(=O)c1c(S(=O)(=O)Nc2ccccn2)c(C)n(C)c1C	0	0	0	0	0	0
CCOC(=O)CC(NC(=O)c1ccc(C)cc1)c1ccc(C)cc1 (centres undefined)	0	0	0	0	0	0
COc1ccc2nc(S(=O)Cc3ncc(C)c(OC)c3C)[nH]c2c1 (centres undefined)	0	0	0	0	0	84
O=C(c1ccccc1)N1CCN(c2ccc(Cl)cc2)CC1	0	0	0	0	0	0
CCOc1ccccc1OCCCC(=O)N1CCN(S(=O)(=O)c2ccc(Cl)cc2)CC1	0	0	0	0	0	70
S=c1[nH]nc(C2CCCCC2)n1/N=C/c1ccncc1	0	85	0	0	0	48
O=C(Nc1ccc([N+](=O)[O-])cc1)c1cncc(Br)c1	0	0	0	0	0	43
COC(=O)C1=C(C)N(CCCC(=O)O)C(=O)NC1c1cccc(Cl)c1Cl (centres undefined)	0	0	0	0	0	51
COc1ccc(NC(=O)N(Cc2cc3ccc(OC)cc3[nH]c2=O)CC2CCCO2)cc1 (centres undefined)	0	0	0	0	0	0
CCCC/C=C1/CCC(CN(C)C)C1=O (centres undefined)	0	0	98	0	0	0
COC(=O)c1ccccc1NC(=O)c1cccc(NC(=O)CSCc2ccccc2)c1C	0	0	0	0	0	0
CCOc1cc(/C=N/N2CCN(Cc3ccccc3)CC2)ccc1O	0	0	0	0	0	45.0
COC(CNC(=O)c1cccnc1)OC	0	0	0	0	0	0
COc1ccc(/C=C2\SC(=S)N(CCCC(=O)N3CCCCC3CCO)C2=O)cc1 (centres undefined)	0	0	0	83	0	0
O=C(c1cc2cc(Cl)cc(Cl)c2oc1=O)N1CCOCC1	0	0	55.2	0	0	0
Cc1nn(CC(=O)OCC(=O)c2ccccc2)c(C)c1[N+](=O)[O-]	0	0	0	0	0	0
C/C(=N\NC(=O)COc1ccccc1-c1ccccc1)c1cccnc1	0	0	0	0	0	0
COc1cc(/C=C2\CC/C(=C\c3cc(OC)c(O)c(OC)c3)C2=O)cc(OC)c1O	0	62	105	0	0	0
CCOc1ccc(-c2[nH]ncc2-c2ccc(OC)c(OC)c2)c(O)c1	0	0	0	0	0	0
